Results filed as inconclusive are left out. Entries that show only a call come without a potency. Calls of active or inactive are those of the source. The call rests on the fitted dose curve; in most records, active means well fitted inhibition curve with a large enough effect; inconclusive means small, poorly fitted or top-dose-only effect; inactive means no such curve, though single readings can be large or run the other way.
system: Zika virus NS2B-NS3 protease (linked construct); assay: Primary screen NINDS Rhodamine qHTS for Zika virus inhibitors (AID 1347160); conditions: purified NS2B-NS3 protease, Rhodamine110 substrate fluorescence; series mostly up to 57.1 µM; further: nearly all actives have a fitted effect of over 55% in size
Procedure, shortened: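 Purified NS2B-NS3 protease with the NS2B hydrophilic domain joined by a flexible linker (25 nM) in 10 mM Tris-HCl pH 8.0, 0.01% Tween 20, preincubated 15 min at RT with compound; Rhodamine110 peptide substrate 1.5 µM; fluorescence change over 15 min; 4-parameter Hill fit.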
Potency means the concentration at half of the fitted maximal effect.

Q: Which Potency does the source give for `CC1CCCCN1S(=O)(=O)c1ccc(N2CCCC2=O)cc1` (stereo not given) here?
A: inactive

Q: For `O=C(c1ccc2nccnc2c1)N1CCCCC1`, which Potency is on record?
A: inactive

Q: With `O=C(OCC1=CC(O)C2C=CO[C@@H](O[C@@H]3O[C@H](CO)[C@@H](O)[C@H](O)[C@H]3O)C12)c1ccccc1` (stereo not given in full) as the compound, how does the Potency read?
A: inactive

Q: With `Nc1nc2c(c(=O)[nH]1)C[C@@H](CCc1ccc(C(=O)N[C@@H](CCC(=O)O)C(=O)O)cc1)CN2` as the compound, how does the Potency read?
A: inactive

Q: How did the Potency turn out when `CC[C@]1(O)CC2CN(CCc3c([nH]c4ccccc34)[C@@](C(=O)OC)(c3cc4c(cc3OC)N(C=O)[C@H]3[C@@](O)(C(=O)OC)[C@H](OC(C)=O)[C@]5(CC)C=CCN6CC[C@]43[C@@H]65)C2)C1` (stereo not given in full) was run?
A: inactive

Q: How did the Potency turn out when `O=C(Nc1c(-c2cccs2)nc2ccccn12)c1ccc(Cl)cc1` was run?
A: inactive

Q: How did the Potency turn out when `COc1ccc(CCC(=O)c2c(O)cc(O)cc2O[C@@H]2O[C@H](CO)[C@@H](O)[C@H](O)[C@H]2O)cc1` was run?
A: inactive

Q: With `Cc1cccc(/C=N/Nc2cc(N3CCOCC3)n3nc(-c4ccncc4)cc3n2)c1` as the compound, how does the Potency read?
A: inactive

Q: For `COc1cc(C2Oc3c(OC)cc(CCCO)cc3C2CO)ccc1O[C@H]1O[C@H](C)[C@@H](O)[C@H](O)[C@@H]1O` (stereo not given in full), which Potency is on record?
A: inactive

Q: For `C[C@@H]1CC[C@]2(C(=O)O)CC[C@]3(C)C(=CCC4[C@@]5(C)C[C@@H](O)[C@H](O)[C@@](C)(CO)C5CC[C@]43C)C2[C@]1(C)O` (stereo not given in full), which Potency is on record?
A: inactive

Q: For `COc1c2c(c(C)c3c1C(=O)OC3)OC1(C)CC(O)C34OC(OC)(CC(OC(C)=O)C3(C)C1C2)OC4(C)C` (stereo not given), which Potency is on record?
A: inactive

Q: For `COC(=O)C1=CO[C@@H](O[C@@H]2O[C@H](CO[C@@H]3O[C@H](COC(=O)/C=C/c4cc(OC)c(O)c(OC)c4)[C@@H](O)[C@H](O)[C@H]3O)[C@@H](O)[C@H](O)[C@H]2O)[C@@H]2C(CO)=CC[C@H]12`, which Potency is on record?
A: inactive

Q: Which Potency does the source give for `C/C(=C/CO)CC[C@@H]1[C@@](C)(O)CCC2C(C)(C)CCC[C@]21C` (stereo not given in full) here?
A: inactive

Q: Which Potency does the source give for `COC(=O)N1CCC(n2ncc3c(N4CCOCC4)nc(-c4ccc(NC(=O)Nc5ccc(CO)cc5)cc4)nc32)CC1` here?
A: inactive

Q: How did the Potency turn out when `CN1c2ccccc2C(=O)N2CCC3c4ccccc4NC3C21` (stereo not given) was run?
A: inactive

Q: `CC(C)=CCC/C(C)=C/CCC1(C)Oc2c(c(O)cc3c2CN(C(CCC(=O)O)C(=O)O)C3=O)CC1O` (stereo not given) was tested. Which Potency did it give?
A: inactive

Q: `O=C(/C=C\c1ccc(O)cc1)N[C@@H](Cc1ccc(O)cc1)C(=O)O` was tested. Which Potency did it give?
A: 12.6 µM (active)

Q: Which Potency does the source give for `OC[C@H]1O[C@@H](Oc2ccccc2)[C@H](O)[C@@H](O)[C@@H]1O` here?
A: inactive

Q: How did the Potency turn out when `CCO[C@@H]1OC(=O)C[C@@H]1NC(=O)[C@@H]1CCCN1C(=O)[C@@H](NC(=O)c1ccc(N)c(Cl)c1)C(C)(C)C` was run?
A: inactive

Q: For `CC(C)=CCC/C(C)=C/CO[C@@H]1O[C@H](CO)[C@@H](OC(=O)/C=C/c2ccc(O)cc2)[C@H](O[C@@H]2O[C@@H](C)[C@H](O)[C@@H](O)[C@H]2O)[C@H]1O`, which Potency is on record?
A: inactive

Q: Which Potency does the source give for `Nc1nc(-n2cc(C(=O)O)c(=O)c3cc(F)c(N4CC(O)C4)c(Cl)c32)c(F)cc1F` here?
A: inactive

Q: Which Potency does the source give for `CC1CCC2(C(=O)O)CCC3(C)C(=CCC4C5(C)CCC(O)C(C)(CO)C5CCC43C)C2C1(C)O` (stereo not given) here?
A: inactive

Q: Which Potency does the source give for `CC1C(OC(=O)c2ccccc2)C(O)C2C(C(=O)O)=COC(OC3OC(CO)C(O)C(O)C3O)C12` (stereo not given) here?
A: inactive

Q: Which Potency does the source give for `C[C@@H]1C[C@@H]2O[C@H]2/C=C\C=C\C(=O)Cc2c(Cl)c(O)cc(O)c2C(=O)O1` here?
A: inactive

Q: Which Potency does the source give for `CC1=C(CCC(C)O[C@@H]2O[C@H](CO)[C@@H](O)[C@H](O)[C@H]2O)C(C)(C)CCC1=O` (stereo not given in full) here?
A: inactive

Q: `C/C1=C\CCC2=C[C@@H](OC2=O)c2c(C)coc2C1` was tested. Which Potency did it give?
A: inactive

Q: For `CN1CCN(C(=O)c2ccc3cc(CCNc4ncnc5ccc(C#N)cc45)ccc3c2)CC1`, which Potency is on record?
A: inactive

Q: `C=C1C[C@]23C[C@H]1CC[C@H]2[C@]1(C)CCC[C@@](C)(C(=O)O)[C@H]1[C@@H]3C(=O)O` was tested. Which Potency did it give?
A: inactive

Q: How did the Potency turn out when `C/C=C/C=C/[C@@H]1O[C@](O)([C@H](CC)C(=O)NC/C=C/C=C(\C)[C@@H](OC)[C@@H](C)C2OC(/C=C/C=C/C=C(\C)C(=O)c3c(O)cc[nH]c3=O)[C@H](O)[C@@H]2O)[C@H](O)[C@H](O)C1(C)C` (stereo not given in full) was run?
A: inactive

Q: With `Cc1cc(C)cc(C(=O)NOCCCCCC(=O)NO)c1` as the compound, how does the Potency read?
A: inactive

Q: `CN(C)CC1CCOC1(c1ccccc1)c1ccccc1` (stereo not given) was tested. Which Potency did it give?
A: inactive

Q: How did the Potency turn out when `C=C(CO[C@@H]1O[C@H](CO[C@@H]2OC[C@](O)(CO)[C@H]2O)[C@@H](O)[C@H](O)[C@H]1O)C1Cc2cc(C(C)=O)ccc2O1` (stereo not given in full) was run?
A: inactive

Q: How did the Potency turn out when `C=C(C(=O)O)C1CCC2(C)CCCC(C)(O)C2C1` (stereo not given) was run?
A: inactive

Q: `O=S(=O)(NC1CCC(c2cc(F)ccc2F)(S(=O)(=O)c2ccc(Cl)cc2)CC1)C(F)(F)F` (stereo not given) was tested. Which Potency did it give?
A: 12.6 µM (active)

Q: `O=C(O)C(O[C@@H]1O[C@H](CO[C@@H]2O[C@H](CO)[C@@H](O)[C@H](O)[C@H]2O)[C@@H](O)[C@H](O)[C@H]1O)c1ccccc1` (stereo not given in full) was tested. Which Potency did it give?
A: inactive

Q: With `C[C@H](NC(=O)CCc1nc2ccccc2c(=O)[nH]1)c1ccccc1` as the compound, how does the Potency read?
A: inactive

Q: For `CC(=O)O[C@@H](CO[C@@H]1O[C@H](CO)[C@H](O)[C@H](O)[C@H]1O)[C@]1(C)C=C2CC[C@@H]3C(C)(C)[C@@H](O)CC[C@@]3(C)[C@@H]2CC1`, which Potency is on record?
A: inactive

Q: `COc1cc(O)c2c(c1)C1=CC(O)C(O)CC1(C)OC2=O` (stereo not given) was tested. Which Potency did it give?
A: inactive

Q: `C=C[C@H]1C(O[C@@H]2O[C@H](CO)[C@@H](O)[C@H](O)[C@H]2O)OC=C2C(=O)N3CCc4c([nH]c5ccccc45)[C@H]3C[C@H]21` (stereo not given in full) was tested. Which Potency did it give?
A: inactive

Q: For `OC[C@H]1O[C@@H](Oc2cc(O)c3c(c2)O[C@@H](c2ccc(O)cc2)[C@H](O)C3)[C@H](O)[C@@H](O)[C@@H]1O`, which Potency is on record?
A: inactive
